These results are taken from PubChem BioAssay (EPA / NIEHS).

Records with an inconclusive call do not appear. Calls of active or inactive are those of the source. Rule for the calls, unless noted: active = hit-call score of the fitted dose curve at least 0.9, where 1 is the maximum; inconclusive = response in the unintended direction; inactive = score below 0.9.

In assay [1] the target is Bile acid receptor (Homo sapiens) (UniProt Q96RI1). The assay is described as follows: ATG_FXR_TRANS: Attagene TRANS-FACTORIAL HepG2 Assay for Farnesoid X Receptor (FXR) (AID 2282979).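 Note: hits raise reporter mRNA above DMSO so AC50 marks FXR activation.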 The following applies: HepG2 Attagene TRANS FXR-GAL4 reporter transcription. In a few lines:
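Chimeric FXR-GAL4 activity in transiently transfected human HepG2 liver cells is scored as induction of reporter mRNA after 24 h of dosing. Detection uses RT-PCR with fluorescent labelling and capillary electrophoresis, with DMSO serving as baseline.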

In assay [2] the target is Oxysterols receptor LXR-alpha (Homo sapiens) (UniProt Q13133). The assay is described as follows: ATG_LXRa_TRANS: Attagene TRANS-FACTORIAL HepG2 Assay for human Liver X Receptor alpha (LXRa) (AID 2282980). The following applies: HepG2 Attagene TRANS reporter, LXRa transactivation. The method, boiled down:
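Transient HepG2 transfectants, 24 h dosing, RT-PCR/CE mRNA reporter quantitation; gain-of-signal vs DMSO.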

Assay [3] concerns the target Hepatocyte nuclear factor 4-alpha (Homo sapiens) (UniProt P41235). The assay is described as follows: ATG_HNF4a_TRANS: Attagene TRANS-FACTORIAL HepG2 Assay for human Hepatocyte Nuclear Factor 4 alpha (HNF4a) (AID 2282982). The following applies: HepG2 HNF4a transactivation reporter, mRNA readout. The method, boiled down:
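Using HepG2 liver cells transfected with GAL4-UAS reporter units, chemical-induced mRNA increases were assessed after 24 hours. Fluorescent RT-PCR fragments were separated by capillary electrophoresis and compared with DMSO negative controls.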

Assay [4] in a line: ATG_M_06_TRANS: Attagene TRANS-FACTORIAL HepG2 Assay for M06 Transcription Factor (Internal Marker) (AID 2282983).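 Note: reporter transcript level by RT-PCR then capillary electrophoresis fluorescence.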 The following applies: HepG2 Attagene TRANS M06 internal marker reporter. In a few lines:
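Human liver HepG2 cells bearing transiently transfected chimeric NR-GAL4 reporter units were treated with chemicals for 24 h. Total RNA was reverse-transcribed, reporter sequences amplified and labelled, then quantified by capillary electrophoresis. Activity was fitted upward relative to DMSO.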

Assay [5] deals with Nuclear receptor subfamily 4 group A member 2 (Homo sapiens) (UniProt P43354). The assay is described as follows: ATG_NURR1_TRANS: Attagene TRANS-FACTORIAL HepG2 Assay for human Nuclear Receptor Related Protein 1 (NURR1) (AID 2282985). As to conditions: HepG2 Attagene TRANS reporter, mRNA readout. The method, boiled down:
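Chimeric NR-Gal4 proteins were expressed in human HepG2 cells bearing GAL4-UAS reporter units, and induced reporter mRNA was quantified 24 h post-dosing by RT-PCR and capillary electrophoresis.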

Assay [6] has as its target Transcriptional activator Myb (Homo sapiens) (UniProt P10242). The assay is described as follows: ATG_Myb_CIS: Attagene CIS-FACTORIAL HepG2 Assay for human Myeloblastosis (Myb) Proto-Oncogene Transcription Factor (AID 2282986; active = hit-call score of the fitted dose curve at least 0.9, where 1 is the maximum; inactive = score below 0.9). The following applies: HepG2 Attagene CIS-FACTORIAL Myb reporter transcription; actives raise or lower the signal. In a few lines:
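Steps: transfect HepG2 with cis-regulated reporter units; dose with chemical for 24 h; isolate RNA, reverse-transcribe, PCR-amplify and FAM-label reporter sequences; digest with HpaI; resolve by capillary electrophoresis. Activity fitted in both directions relative to DMSO.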

The target in assay [7] is Glucocorticoid receptor (Homo sapiens) (UniProt P04150). The assay is described as follows: ATG_GR_TRANS: Attagene TRANS-FACTORIAL HepG2 Assay for human Glucocorticoid Receptor (GR) (AID 2282978).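 Note: activators score as hits since higher reporter transcript over DMSO is fitted.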 As to conditions: HepG2 Attagene TRANS GR reporter, mRNA transcription. In a few lines:
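In this trans-factorial format, exogenous NR-GAL4 chimeric proteins in transfected HepG2 cells regulate GAL4-UAS reporter transcription. After 24 h treatment, reporter mRNA induction relative to DMSO is read by RT-PCR and capillary electrophoresis.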

The target of assay [8] is Oxysterols receptor LXR-beta (Homo sapiens) (UniProt P55055). In words: ATG_LXRb_TRANS: Attagene TRANS-FACTORIAL HepG2 Assay for human Liver X Receptor beta (LXRb) (AID 2282981). The following applies: HepG2 Attagene TRANS GAL4-LXRb reporter, mRNA. In a few lines: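 Liver-derived HepG2 cells transfected with Gal4-responsive reporters were dosed for 24 h. Activation was scored as rise in reporter mRNA, by RT-PCR and capillary electrophoresis, above DMSO baseline.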

Assay [9] is described as follows: ATG_M_32_TRANS: Attagene TRANS-FACTORIAL HepG2 Assay for M32 Transcription Factor (Internal Marker) (AID 2282984).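 Note: transcript level of a background control reporter unit measured by RT-PCR and capillary electrophoresis.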 The following applies: HepG2 Attagene TRANS M32 internal marker reporter. The method, boiled down: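 Fluorescence-detected mRNA induction, HepG2 liver cells, 24 h after dosing. Multiple GAL4-UAS reporter units introduced by transient transfection; background-control endpoint analysed for gain of signal against DMSO.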

Chain of Oxysterols receptor LXR-beta (Homo sapiens) (P55055 whole entry, looked up, the tested form may be a part): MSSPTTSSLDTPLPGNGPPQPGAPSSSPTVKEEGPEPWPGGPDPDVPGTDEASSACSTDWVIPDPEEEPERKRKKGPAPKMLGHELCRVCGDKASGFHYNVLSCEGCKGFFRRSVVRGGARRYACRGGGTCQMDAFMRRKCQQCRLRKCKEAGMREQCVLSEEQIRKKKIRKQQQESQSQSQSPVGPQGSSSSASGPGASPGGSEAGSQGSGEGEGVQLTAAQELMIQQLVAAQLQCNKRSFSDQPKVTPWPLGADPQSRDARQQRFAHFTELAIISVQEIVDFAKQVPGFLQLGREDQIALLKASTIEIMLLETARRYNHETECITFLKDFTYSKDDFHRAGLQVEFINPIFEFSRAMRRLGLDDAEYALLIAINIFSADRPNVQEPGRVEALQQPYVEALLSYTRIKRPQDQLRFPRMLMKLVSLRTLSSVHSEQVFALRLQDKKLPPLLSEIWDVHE
Chain of Transcriptional activator Myb (Homo sapiens) (P10242 whole entry, looked up): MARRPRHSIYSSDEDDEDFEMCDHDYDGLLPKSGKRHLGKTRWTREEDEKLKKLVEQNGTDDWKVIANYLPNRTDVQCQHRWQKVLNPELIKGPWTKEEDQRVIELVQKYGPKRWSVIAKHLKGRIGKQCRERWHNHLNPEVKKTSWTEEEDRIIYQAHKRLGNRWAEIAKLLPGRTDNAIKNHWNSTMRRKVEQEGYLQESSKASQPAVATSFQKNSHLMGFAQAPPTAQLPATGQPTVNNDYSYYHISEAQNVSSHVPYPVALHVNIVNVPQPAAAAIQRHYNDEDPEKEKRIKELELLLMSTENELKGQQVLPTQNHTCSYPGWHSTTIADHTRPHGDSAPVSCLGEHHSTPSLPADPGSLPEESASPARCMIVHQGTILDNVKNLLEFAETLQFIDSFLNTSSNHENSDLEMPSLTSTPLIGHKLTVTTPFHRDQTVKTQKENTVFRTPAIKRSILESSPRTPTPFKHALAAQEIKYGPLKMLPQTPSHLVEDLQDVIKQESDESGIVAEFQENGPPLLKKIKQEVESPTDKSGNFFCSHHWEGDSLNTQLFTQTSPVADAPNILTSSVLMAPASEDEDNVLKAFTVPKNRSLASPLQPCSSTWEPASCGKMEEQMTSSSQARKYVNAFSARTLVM
Chain of Glucocorticoid receptor (Homo sapiens) (P04150 whole entry, looked up, the tested form may be a part): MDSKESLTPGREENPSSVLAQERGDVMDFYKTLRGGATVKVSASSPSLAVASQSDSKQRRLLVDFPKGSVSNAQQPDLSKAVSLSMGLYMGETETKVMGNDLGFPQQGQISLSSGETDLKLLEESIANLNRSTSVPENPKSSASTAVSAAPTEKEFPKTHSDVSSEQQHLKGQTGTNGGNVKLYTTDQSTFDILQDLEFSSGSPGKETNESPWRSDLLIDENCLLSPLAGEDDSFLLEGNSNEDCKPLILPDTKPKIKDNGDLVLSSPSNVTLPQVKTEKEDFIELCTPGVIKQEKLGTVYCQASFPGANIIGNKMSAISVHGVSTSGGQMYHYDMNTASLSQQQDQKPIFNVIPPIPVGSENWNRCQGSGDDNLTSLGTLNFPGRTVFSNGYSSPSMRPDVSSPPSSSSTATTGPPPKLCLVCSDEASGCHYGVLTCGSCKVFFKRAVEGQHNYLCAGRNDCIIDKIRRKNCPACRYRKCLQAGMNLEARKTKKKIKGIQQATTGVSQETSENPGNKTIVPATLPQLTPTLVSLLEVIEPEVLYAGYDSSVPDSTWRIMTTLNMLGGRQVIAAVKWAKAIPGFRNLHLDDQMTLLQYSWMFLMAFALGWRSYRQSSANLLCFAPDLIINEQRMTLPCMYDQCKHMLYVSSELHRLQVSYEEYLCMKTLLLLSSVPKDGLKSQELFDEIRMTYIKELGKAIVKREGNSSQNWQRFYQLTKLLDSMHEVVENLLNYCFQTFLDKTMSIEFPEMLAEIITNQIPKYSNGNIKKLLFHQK
Chain of Nuclear receptor subfamily 4 group A member 2 (Homo sapiens) (P43354 whole entry, looked up, the tested form may be a part): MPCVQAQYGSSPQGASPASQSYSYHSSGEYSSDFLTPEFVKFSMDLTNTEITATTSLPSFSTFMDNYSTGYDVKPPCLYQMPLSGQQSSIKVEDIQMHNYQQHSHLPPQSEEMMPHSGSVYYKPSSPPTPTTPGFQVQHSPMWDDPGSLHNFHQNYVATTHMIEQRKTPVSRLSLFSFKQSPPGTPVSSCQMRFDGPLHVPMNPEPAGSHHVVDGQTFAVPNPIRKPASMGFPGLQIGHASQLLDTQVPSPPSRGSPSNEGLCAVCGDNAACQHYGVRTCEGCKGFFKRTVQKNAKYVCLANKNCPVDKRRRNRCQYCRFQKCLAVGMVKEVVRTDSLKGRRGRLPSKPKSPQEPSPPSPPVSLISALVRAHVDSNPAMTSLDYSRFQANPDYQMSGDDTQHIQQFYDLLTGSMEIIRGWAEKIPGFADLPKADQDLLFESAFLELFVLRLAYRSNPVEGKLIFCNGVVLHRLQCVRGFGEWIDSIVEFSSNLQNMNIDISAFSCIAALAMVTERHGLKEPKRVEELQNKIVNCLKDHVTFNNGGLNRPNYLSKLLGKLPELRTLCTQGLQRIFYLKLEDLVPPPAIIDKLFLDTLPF
Chain of Oxysterols receptor LXR-alpha (Homo sapiens) (Q13133 whole entry, looked up): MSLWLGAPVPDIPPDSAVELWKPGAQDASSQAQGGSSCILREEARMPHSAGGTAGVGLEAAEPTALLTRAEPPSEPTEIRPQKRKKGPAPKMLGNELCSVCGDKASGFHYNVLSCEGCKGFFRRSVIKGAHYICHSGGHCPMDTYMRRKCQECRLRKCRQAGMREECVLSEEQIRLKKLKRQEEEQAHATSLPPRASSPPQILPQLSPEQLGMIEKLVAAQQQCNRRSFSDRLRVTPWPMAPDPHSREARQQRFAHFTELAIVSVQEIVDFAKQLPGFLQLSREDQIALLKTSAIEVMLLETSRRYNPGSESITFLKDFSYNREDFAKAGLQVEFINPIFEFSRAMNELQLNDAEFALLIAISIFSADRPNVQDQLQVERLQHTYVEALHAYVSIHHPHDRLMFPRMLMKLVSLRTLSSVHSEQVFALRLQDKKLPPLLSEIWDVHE
Chain of Bile acid receptor (Homo sapiens) (Q96RI1 whole entry, looked up, the tested form may be a part): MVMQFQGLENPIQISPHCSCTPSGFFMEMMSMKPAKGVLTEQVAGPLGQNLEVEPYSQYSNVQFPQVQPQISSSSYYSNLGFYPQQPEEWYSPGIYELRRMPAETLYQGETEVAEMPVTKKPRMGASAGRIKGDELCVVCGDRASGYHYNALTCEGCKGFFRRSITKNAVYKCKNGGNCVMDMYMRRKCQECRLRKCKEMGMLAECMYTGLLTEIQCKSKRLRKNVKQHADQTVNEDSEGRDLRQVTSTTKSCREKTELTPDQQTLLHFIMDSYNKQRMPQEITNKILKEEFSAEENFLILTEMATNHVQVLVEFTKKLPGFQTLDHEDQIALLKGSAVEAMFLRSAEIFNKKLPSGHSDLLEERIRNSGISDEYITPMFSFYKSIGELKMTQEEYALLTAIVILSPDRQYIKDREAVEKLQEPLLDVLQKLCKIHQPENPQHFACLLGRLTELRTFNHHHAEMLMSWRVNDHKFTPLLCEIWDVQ
Chain of Hepatocyte nuclear factor 4-alpha (Homo sapiens) (P41235 whole entry, looked up, the tested form may be a part): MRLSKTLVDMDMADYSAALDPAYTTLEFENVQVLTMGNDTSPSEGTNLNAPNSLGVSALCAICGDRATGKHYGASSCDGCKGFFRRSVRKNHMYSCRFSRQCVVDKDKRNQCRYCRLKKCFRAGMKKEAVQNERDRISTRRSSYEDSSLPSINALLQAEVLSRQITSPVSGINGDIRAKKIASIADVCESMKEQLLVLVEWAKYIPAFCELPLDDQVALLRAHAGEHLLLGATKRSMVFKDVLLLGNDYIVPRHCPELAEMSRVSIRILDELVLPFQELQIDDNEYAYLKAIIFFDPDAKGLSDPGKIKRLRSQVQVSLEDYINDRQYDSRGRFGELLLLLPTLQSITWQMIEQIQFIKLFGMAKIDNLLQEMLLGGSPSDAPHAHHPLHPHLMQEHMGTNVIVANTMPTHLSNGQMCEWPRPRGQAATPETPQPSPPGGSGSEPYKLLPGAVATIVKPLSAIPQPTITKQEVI

`Cc1noc(NS(=O)(=O)c2ccc(N)cc2)c1C`: the result in assay [1], in assay [2], in [3], in assay [4], in assay [5] and in [6] was inactive.

Regarding `CC(=O)c1ccc(S(=O)(=O)NC(=O)NC2CCCCC2)cc1`, the molecule was classed as inactive in assay [7], in assay [5] and in assay [6].

With `CCCCNS(=O)(=O)c1ccccc1`, the molecule was called inactive in assay [1], in [2], in assay [8], in assay [3], in assay [4] and in assay [9]. Also, in assay [6], the outcome was inactive.

Turning to `CC(=O)c1ccccc1O`, the call in [1], in assay [2], in assay [8], in [9] and in [6] was inactive.

As to `Cc1ccc(S(=O)(=O)N=C=O)cc1`, the molecule was classed as inactive in assay [7], in assay [3], in assay [4], in [5] and in assay [6].

For the molecule `CCCCC(=O)O`, the result in [1], in assay [8], in [3], in assay [4], in assay [9] and in assay [5] was inactive. Also, the outcome in [6] was inactive.

Take `CC1CCC(C(C)(C)S)C(=O)C1` (configuration not stated): the molecule was classed as inactive in assay [1], in assay [2], in [8], in assay [3], in [4] and in assay [9]. The molecule was classed as inactive in [5] and in assay [6].

Consider `CC1CCC(=O)C1=O` (configuration not stated), for which the molecule was called inactive in assay [7], in assay [5] and in assay [6].

For `Clc1cccnc1`, the molecule was classed as inactive in assay [1], in assay [2], in assay [8], in assay [4], in [9] and in assay [6].

For `CC(C)(O)Cc1ccccc1`, the molecule was called inactive in [7], in assay [9], in assay [5] and in [6].

As for `CC1(C)C(=O)N(CO)C(=O)N1CO`, the result in assay [1], in [2], in [8], in assay [3], in assay [4] and in [9] was inactive. In assay [6], the call was inactive.

`CCCCOCCOC(=O)COc1ccc(Cl)cc1Cl`: the call in [7], in [3], in assay [4], in [9], in [5] and in [6] was inactive.

Turning to `C=CC(=O)OCCCCCCCC(C)C`, the molecule was called inactive in assay [1], in assay [2], in [8], in assay [4] and in assay [6].

For `Cc1cc(C)n(CO)n1`, the call in assay [1], in assay [2], in [8], in assay [4], in assay [9] and in assay [6] was inactive.

Take `C1CCSC1`: the result in [1], in assay [2], in [8], in [3], in assay [4] and in [9] was inactive. Besides, the molecule was called inactive in assay [5] and in [6].

On to `Nc1cccc(N)n1`, for which the outcome in assay [7], in assay [3], in [4], in [9], in assay [5] and in assay [6] was inactive.

Take `CC1(C)CC(O)CC(C)(C)N1[O]`: the result in [1], in assay [8], in assay [3], in [4], in [5] and in assay [6] was inactive.

As to `CCC(C)C(=O)OCCc1ccccc1` (configuration not stated), the outcome in assay [1], in [8], in assay [3], in assay [4] and in [6] was inactive.

Turning to `CCCCCCCCCCCC(=O)N(C)CC(=O)O`, the result in assay [7], in assay [4], in assay [9] and in [6] was inactive.

As to `CCCCCC1=CCCC1=O`, the result in assay [1], in [8], in [4], in assay [9] and in assay [6] was inactive.

Consider `CCN1CN(CC)CN(CC)C1`, for which the outcome in assay [1], in assay [2], in [8], in [9], in assay [5] and in assay [6] was inactive.

Regarding `C=C(C)C(=O)OCCOC(=O)C(=C)C`, the result in assay [7], in assay [3], in [4], in assay [9] and in assay [6] was inactive.

Take `CCOC(=O)C1=NOC(c2ccccc2)(c2ccccc2)C1`: the call in assay [1], in assay [8], in [4], in [9] and in assay [6] was inactive.

Consider `C=Cc1cccc(C)c1`, for which the outcome in assay [7], in assay [4], in assay [9] and in assay [6] was inactive.

Regarding `Oc1ccc(/C=C/c2cc(O)cc(O)c2)cc1`, the outcome in [1], in assay [2], in assay [8], in [3], in assay [4] and in assay [6] was inactive. Moreover, the AC50 (commonly the midpoint of the concentration-response curve, whichever way the signal moves) in [5] was 74.6 µM (active).

With `CCOC(=O)OC(=O)OCC`, the call in assay [1], in assay [2], in assay [8], in [4], in [9] and in assay [5] was inactive. For the same molecule, the call in assay [6] was inactive.

For `COCC(=O)O`, the outcome in assay [7], in assay [3], in assay [9], in assay [5] and in assay [6] was inactive.

For the molecule `CC(C)CCCCCOC(=O)CS`, the molecule was called inactive in [7], in [3], in [4], in [9], in assay [5] and in assay [6].

As for `C=CCCCCCCCCOC(C)=O`, the call in assay [1], in assay [3], in assay [5] and in [6] was inactive.

Consider `O=S(=O)(O)c1ccc(N=Nc2c(O)ccc3ccccc23)cc1`, for which the molecule was classed as inactive in assay [2], in [8], in [5] and in assay [6].

For the molecule `CC=C(C)C=CC=C(C)C`, the call in [2], in assay [3], in assay [4], in [5] and in [6] was inactive.

For `Cc1ccc2c(c1)CCCN2`, the result in [2], in [3], in assay [4], in assay [9], in [5] and in assay [6] was inactive.

Take `Cc1ccccc1CCO`: the molecule was classed as inactive in assay [1], in assay [3], in [9] and in [6].

Consider `C=C[Si](OCCOC)(OCCOC)OCCOC`, for which the outcome in assay [2], in [8], in [3], in assay [9], in assay [5] and in assay [6] was inactive.

In the case of `CC(C)CCOCc1ccccc1`, the molecule was called inactive in assay [2], in assay [8], in [4], in [9], in [5] and in assay [6].

For the molecule `Cc1ccc(C)c(OCCCC(C)(C)C(=O)O)c1`, the molecule was called inactive in [2], in [8], in assay [3], in [4], in [9] and in assay [6].

As for `CCC(C)(O)CCCC(C)C` (configuration not stated), the outcome in assay [1], in assay [8], in assay [5] and in assay [6] was inactive.

For the molecule `CCOB(OCC)OCC`, the molecule was classed as inactive in [1], in [4], in assay [9] and in [6].

Turning to `CCCCCCCO`, the molecule was called inactive in assay [2], in assay [4], in assay [9], in assay [5] and in assay [6].

In the case of `CCCCC/C=C\C/C=C\CCCCCCCC(=O)O`, the call in [1], in [4], in [9] and in [6] was inactive.

For `CCCCc1ccc(Cl)cc1`, the outcome in assay [1], in assay [4], in assay [9], in assay [5] and in assay [6] was inactive.

Consider `CC(C=O)c1ccccc1` (configuration not stated), for which the call in assay [1], in assay [4], in assay [9], in assay [5] and in assay [6] was inactive.

On to `CC(=O)/C=C/C1C(C)=CCCC1(C)C` (configuration not stated), for which the call in [1], in [9], in [5] and in [6] was inactive.

On to `CC(c1cc(C(C)(C)C)cc(C(C)(C)C)c1O)c1cc(C(C)(C)C)cc(C(C)(C)C)c1O`, for which, in assay [1], the AC50 is 3.42 µM (active). The result in [4], in [5] and in [6] was inactive.

For the molecule `CC(C)=NNC(N)=S`, the molecule was called inactive in assay [1], in assay [4], in assay [5] and in [6].
